Compound activity deposited in PubChem BioAssay by National Center for Advancing Translational Sciences (NCATS).
The full list was thinned out, with hits kept by preference.
Pf Dd2 inh – inhibitors of Plasmodium falciparum Dd2 growth | P. falciparum Dd2 growth, SYBR Green, 72 h | Potency, µM (series often up to 28.9 µM), without a hit: at the top dose activity, negative = inhibition, hits mostly inhibitors | actives 4.3% (n = 120,000); active means well fitted inhibition curve with a large enough effect;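 further: plate controls were DMSO vehicle for no effect and reference drug for full effect; nearly all actives have a fitted effect of over 65% in size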
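Infected erythrocytes (Dd2, 0.3% parasitemia, 2.5% hematocrit final) are added to compound in RPMI-1640/Albumax II medium, grown 72 h at 37C in low oxygen, then lysed with saponin/Triton-X containing SYBR Green and read by fluorescence.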
* hit, by the source's call; i = inactive; [ ] = remark or other dose. Potency means the concentration at half of the fitted maximal effect.

SMILES	Pf Dd2 inh
COc1ccc(C(=O)NC[C@H]2O[C@@H](CC(=O)Nc3ccccc3)[C@H](O)[C@@H]2O)cc1	-7.0%[44.1 µM]
COc1ccc(C(=O)N2CCn3c(nnc3-c3ccncc3)C2)cc1	-9.0%
Cn1nccc1C(=O)N1C[C@@H](Oc2cccnc2)C[C@H]1C(=O)NC1CC1	26.9%
Cc1ccc(-n2nc(C)c3c(C(=O)Nc4ccccc4C(F)(F)F)cc(C)nc32)cc1	-13.3%
COCCN1CCC2(CCC1=O)CCN(C(=O)Nc1ccc(Br)cc1)CC2	82.3%
C=C[C@H]1CN2CC[C@H]1C[C@@H]2CNS(=O)(=O)c1cccc2cccnc12	i
CC(C)(C)C(=O)N1CCCN(c2nc3ncccc3o2)CC1	-0.7%[44.1 µM]
COC1C(=O)N(c2cccc(F)c2)C12CCN(Cc1ccc(F)cc1F)CC2 (configuration not stated)	10µM*
COc1ccc(CCNC(=O)c2ccc3c(Cl)c4c(nc3c2)CCCC4)c(OC)c1	-22.6%
Cn1ccnc1-c1ccc(N2CCC(C(O)Cc3ccccc3)CC2)nn1 (configuration not stated)	-18.9%
Cc1nn(-c2ccc(F)cc2)c(C)c1CNC(=O)C1NCCc2[nH]cnc21 (configuration not stated)	-26.0%
COc1cc(NC(=O)C2CCN(S(=O)(=O)c3c(C)noc3/C=C/c3cccs3)CC2)cc(OC)c1	11.2µM*
N#Cc1cccc(CN2CCCC(c3nc(-c4cccnc4)no3)CCNC(=O)CC2)c1 (configuration not stated)	5.01µM*
COc1ccc(-c2noc(CCC(=O)Nc3ccc(C(F)(F)F)cc3)n2)cc1	-16.0%
CN1CC2(CCN(C(=O)c3ccc4ccccc4n3)CC2)CC1C(=O)N1CCOCC1 (configuration not stated)	-7.1%
CCCn1c2ccccc2c2cnn(CC(=O)NC(C)CC)c(=O)c21 (configuration not stated)	4.8%
COc1cccc(CNC(=O)CCNc2cnc3cnccn23)c1	i
CCCS(=O)(=O)N1CC(c2nc(CCOc3cccc(C)c3)no2)C1	-17.3%
CCC(=O)N1CCc2cc(Br)cc(S(=O)(=O)CCC(=O)Nc3ccc(C)c(F)c3)c21	5.01µM*
Cc1nc(C(=O)N2CCOc3c(O)cc(-c4cccc(Cl)c4)cc3C2)c(C)o1	-18.8%
CN(C)c1cccc(C(=O)NC2CCN(c3cc(-c4ccc(Cl)cc4)[nH]n3)CC2)c1	i
COC(=O)c1ccc(Cn2nnc3c(=O)[nH]c(C4CCCN(S(=O)(=O)c5ccccc5Cl)C4)nc32)cc1 (configuration not stated)	7.94µM*
CCOc1ccc2c(c1)c(=O)c(C(=O)c1ccccc1)cn2Cc1ccccc1	-4.8%
Cc1cnc(C2CC2)n1CCNC(=O)C(C)C	5.2%
CCCS(=O)(=O)N1CCC(N2C(=O)[C@H](OCCOC)[C@@H]2c2ccncc2)CC1	-15.6%
SMILES	Pf Dd2 inh
COCCn1c(=O)c2c(n1Cc1ccccc1)CN(Cc1ccccc1O)CC2	i
OC1(CN2CCN(CCc3ccccn3)CC2)CCCNC1 (configuration not stated)	-3.2%
Cc1c(CN2CCC(O)(c3ccccc3)[C@H](N3CCCC3)C2)cnn1C (some centres not stated)	0.447µM*
COc1ccc(OCC2(C)COc3ccc(C(=O)NCC(C)C)cc3N2)cc1 (configuration not stated)	-3.4%[44.1 µM]
COc1ccc(C(=O)NC2CCN(c3cc(-c4ccc(OC)cc4)[nH]n3)C2)cc1 (configuration not stated)	-9.9%
Cc1cc(=O)n(CC(=O)Nc2ccc(C)c(Cl)c2)c(N2CCOCC2)n1	i
Cc1cc(C)cc(NC(=O)C2CCCN2S(=O)(=O)c2ccc3nc(-c4ccccc4)[nH]c3c2)c1 (configuration not stated)	i
COc1cccc(-c2cc(C(=O)NCCc3cnc[nH]3)c3c(c2)N(C)CCO3)c1OC	i
CC(C)(C)c1ccc(-c2cc(C[C@H]3CNCC[C@H]3CC(=O)O)no2)cc1	-18.4%[44.1 µM]
COCCN1CCC(CN2CCN(c3ncc(C)c(N)n3)CC2)CC1	-1.0%
CC(=O)N1CC2(CCN(CC3CC3)CC2)Cc2ccccc21	-13.9%[44.1 µM]
COc1ccc(-c2cc(C(=O)NCC(C)C)c3c(C4CCCN4)nn(C)c3n2)cc1 (configuration not stated)	3.98µM*
O=c1[nH]c(C2CCCN(Cc3cccc4ccccc34)C2)nn1-c1ccccc1 (configuration not stated)	i
O=C1COc2ccc(-c3cccc(O)c3)nc2CN1CCOc1ccccc1	i
COc1ccc2[nH]c(=O)c(CCC(=O)NCCCN3CCCC(C)C3)cc2c1 (configuration not stated)	i
Cc1cc(C)cc(NC(=O)CCCn2nc(C)c3c(C)n(-c4ccccc4)nc3c2=O)c1	24.6%
COc1ccc(C(=O)NC2CCN(c3cnn(C)c(=O)c3)CC2)c(OC)c1	-18.7%
CC(=O)c1ccccc1OCC(O)Cn1c(CO)nc2ccccc21 (configuration not stated)	i
CC(C)CNC(=O)N1C[C@@H](Oc2cccnc2)C[C@@H]1C(=O)N1CCOCC1	17.7%
Cc1cccc(C)c1-c1nc(C(=O)NCc2cccnc2)n2ccccc12	-19.3%
N#Cc1ccc(CN2CCC3(CC2)COc2ccccc2C(=O)N3)cc1	2.51µM*
Cc1cccc(N2CCN(C(=O)CCc3conc3-c3ccccc3)CC2)c1C	-22.8%
Oc1ccccc1CN1CCC(O)(c2csc(CN3CCOCC3)n2)CC1	i
COC1C(=O)N(c2cccc(F)c2)C12CCN(S(=O)(=O)c1ccccc1C)CC2 (configuration not stated)	12.6µM*
CCN1c2cc(C(=O)NCc3ccc(C)cc3)ccc2C(=O)N2CCCCCC21 (configuration not stated)	-9.0%
SMILES	Pf Dd2 inh
COc1cccc(C(=O)Nc2ccc(S(=O)(=O)N(Cc3ccccc3)c3ccccc3)cc2)c1	47.9%
CC(C)n1nc(OC(C)(C)C(=O)NCc2ccncc2)c2cc(CN3CCOCC3)ccc21	i
O=C(NCc1ccc2c(c1)OCO2)c1nc(-c2cccc(C(F)(F)F)c2)c2ccccn12	i
CC1=C[C@@H](CN2CCN(c3ccccc3)CC2)[C@H](C(C)C)C[C@H]1Cc1nnc(-c2cncn2C)o1	3.98µM*
O=C(Cn1nc2c(cc1=O)CCCCC2)Nc1ccc(F)c(Cl)c1	-10.7%
CCCCCC(=O)Nc1nc2c(s1)C[C@@H]1[C@](C)(CO)[C@H](O)CC[C@@]1(C)[C@@H]2CC(=O)NC1CCCCC1	i
Cc1ccc(-c2nc3cnccn3c2NCCC(=O)NCc2ccco2)cc1	i
COc1ccc(-c2nnc(SCC(=O)NC3CCCCC3)nc2-c2ccc(OC)cc2)cc1	39.1%
O=C(c1cccc(Cl)c1)N1CCCC(c2nn(-c3cccc(Cl)c3)c(=O)[nH]2)C1 (configuration not stated)	i
Cc1ccc(C(=O)N2CCC(c3nn(Cc4ccccc4)c(=O)[nH]3)CC2)cc1	-7.6%
O=C(NC1CCN(c2cnn(Cc3ccccc3)c(=O)c2)CC1)c1ccsc1	10µM*
COc1ccc(-c2noc([C@@H]3C[C@@H](O)CN3Cc3ncc[nH]3)n2)cc1	-15.6%[44.1 µM]
COc1ccc(NC(=O)Cn2nc3n(c2=O)CCCCC3)cc1Cl	-14.6%
CC(C)CCN1CCCC2(C1)C(=NC1CCCC1)NC(=O)N2c1cc(F)cc(F)c1 (configuration not stated)	10µM*
Cc1cc(C)cc(N2C(=O)CSC23C(=O)N(CC(N)=O)c2ccccc23)c1 (configuration not stated)	-13.0%
Cc1nc(-c2cccc(Cl)c2)n(CC(=O)NC(C)C)c(=O)c1CCO	-12.5%
COCC1CN(S(=O)(=O)c2cccc3cccnc23)CC12CCNCC2 (configuration not stated)	i
